This note sets out measurements from the supplement of paper PMC6522484.

Molecules are shown by their SMILES. ± gives the standard deviation of the averaged measurements.

The test system of experiment [1] is DLD1. Nature of the experiment: cell viability (CellTiter-Glo) relative to plate median (fraction of plate median); higher = more viable cells. The note with it: 5 µM; treatment time 24 h; reporter: 7TFP. The essentials: (§1)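 Signals from firefly luciferase or CellTiterGlo readouts were normalised well by well to the plate median using webcellHTS2, additively and with no log transformation. They came from colorectal cancer cell lines stably holding lentiviral TCF/Wnt firefly luciferase reporters (7TFP or TCF4/Wnt), treated with library compounds at a final 5 µM for 24 h. The mean of two independent replicates is given.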
(ATP-based viability assays read luminescence as a measure of living cells.)

Another experiment deals with HCT116. Described as above. The note with it: 5 µM; treatment time 24 h; reporter: TCF4/Wnt. Put shortly:
as §1

Experiment [2] deals with SW480. The experiment is described as above. The note with it: 5 µM; treatment time 24 h; reporter: 7TFP. Put shortly:
as §1

Experiment [3] has as its system DLD1. Nature of the experiment: TCF/Wnt firefly luciferase reporter signal relative to plate median (fraction of plate median); higher = higher Wnt reporter signal. Particulars: 5 µM; treatment time 24 h; reporter: 7TFP. The essentials: as §1
In experiment [4] the test system is SW480. The experiment is described as above. Particulars: 5 µM; treatment time 24 h; reporter: 7TFP. The essentials: as §1

`CN1C[C@H](C(=O)N[C@]2(C)O[C@@]3(O)[C@@H]4CCCN4C(=O)[C@H](Cc4ccccc4)N3C2=O)C=C2c3cccc4[nH]cc(c34)C[C@H]21`: the cell viability was determined as 0.967 ± 0.09 in the experiment with DLD1 [1], 1.11 ± 0.078 in the experiment with HCT116 and 1.03 ± 0.042 in the experiment on SW480 [2]. Further, the “TCF/Wnt firefly luciferase reporter signal” value was 1.23 ± 0.25 in the experiment on DLD1 [3] and 1.16 ± 0.078 in the experiment on SW480 [4].
In the case of `O=C(O)CCC1NCC2CC1CN1CCCCC21` (stereo not given), the cell viability turned out to be 0.999 ± 0.044 with DLD1 [1], 1.08 ± 0.042 with HCT116 and 0.971 ± 0.023 in the experiment on SW480 [2]. Also, the “TCF/Wnt firefly luciferase reporter signal” value in the experiment on DLD1 [3] was determined as 1.27 ± 0.28; in the experiment with SW480 [4] it was 1.11 ± 0.078.
As to `CCCCCCCCCc1ccc(O)cc1`, the cell viability was 1.03 ± 0.028 in the experiment with DLD1 [1], 0.999 ± 0.016 in the experiment on HCT116 and 0.946 ± 0.0071 in the experiment with SW480 [2]. The “TCF/Wnt firefly luciferase reporter signal” value turned out to be 1.19 ± 0.092 in the experiment with DLD1 [3] and 1.17 ± 0.05 in the experiment on SW480 [4].
`O=C([O-])Cc1ccccc1.[Na+]`: the cell viability with DLD1 [1] stood at 0.97 ± 0.0057; in the experiment with HCT116, 0.906 ± 0.1; in the experiment with SW480 [2], 0.971 ± 0.021. The “TCF/Wnt firefly luciferase reporter signal” value came out at 0.923 ± 0.04 with DLD1 [3] and 0.896 ± 0.0042 in the experiment on SW480 [4].
As to `CC[C@H]1[C@@H]2C[C@H]3[C@@H]4N(C)c5ccccc5[C@]45C[C@@H]([C@@H]2[C@H]5O)N3[C@@H]1O`, the figures for the cell viability in the experiment on DLD1 [1], in the experiment on HCT116 and with SW480 [2] were 0.898 ± 0.03, 0.899 ± 0.1 and 0.95 ± 0.023, respectively. The “TCF/Wnt firefly luciferase reporter signal” value with DLD1 [3] came to 0.942 ± 0.0085; in the experiment with SW480 [4], 1.05 ± 0.05.
Regarding `C[C@]12CCC(=O)C=C1CCc1ccc(O)cc12`, the cell viability was found to be 1.03 ± 0.042 with DLD1 [1], 1.05 ± 0.05 in the experiment on HCT116 and 1.05 ± 0.014 in the experiment with SW480 [2]. For the same compound, the entries for the “TCF/Wnt firefly luciferase reporter signal” value in the experiment on DLD1 [3] and with SW480 [4] were 1.07 ± 0.14 and 1.03 ± 0.028, respectively.
On the same counts, the results for `CC(=O)O[C@@H]1CC[C@@]2(C)[C@@H](CC[C@@H]3[C@@H]2CC[C@]2(C)C(=O)CC[C@@H]32)C1` are 1.025 ± 0.0071, 0.924 ± 0.28, 1.01 ± 0.04, 1.15 ± 0.035 and 1.08 ± 0.099.
